The results in this text go back to ChEMBL document CHEMBL3988442, “University of Dundee, Small-Polar-MMV Screening Library” (2021).

Each structure is given as a SMILES string. The whole screen tested about 69,000 compounds, of which about 420 (0.61%) showed an effect of 50% or more. This is one part of a sample in which strong results are shown more often than they occur.

The assay concerns the target T1, Histidine--tRNA ligase (Leishmania infantum) (UniProt A4I591).
T1 sequence (whole entry): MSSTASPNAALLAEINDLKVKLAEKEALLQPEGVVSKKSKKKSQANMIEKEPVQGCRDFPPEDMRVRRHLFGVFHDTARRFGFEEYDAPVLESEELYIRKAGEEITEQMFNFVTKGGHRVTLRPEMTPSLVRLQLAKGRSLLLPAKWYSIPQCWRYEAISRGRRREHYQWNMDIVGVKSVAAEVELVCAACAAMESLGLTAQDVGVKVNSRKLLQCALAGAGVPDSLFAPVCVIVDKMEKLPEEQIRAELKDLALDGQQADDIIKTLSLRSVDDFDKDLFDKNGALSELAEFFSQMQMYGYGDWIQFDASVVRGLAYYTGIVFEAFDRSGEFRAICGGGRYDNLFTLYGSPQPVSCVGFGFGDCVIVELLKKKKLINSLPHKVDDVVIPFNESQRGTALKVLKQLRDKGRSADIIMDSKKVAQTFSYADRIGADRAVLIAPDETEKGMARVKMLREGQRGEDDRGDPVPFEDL
In words: Leishmania infantum Histidine tRNA synthetase (LdHisRS). Type of assay: functional. The arrangement: scale not given: in the data most compounds retested in dose-response had high values. Particulars: 30 µM.
With `Cc1cc(C(=O)Nc2cccn(Cc3ccc(F)cc3)c2=O)no1`, the Percent Effect stood at 20.4%. For `CCn1nc2c(cc1=O)CN(Cc1coc(-c3ccccc3)n1)CC2`, the Percent Effect is 14.9%. Then `Cc1ccc(-c2noc(CN3CCc4cncnc4C3)n2)cc1`, with 25.7%; and `O=C1CC2(CCN(Cc3ccc4cccc(O)c4n3)CC2)CN1`, with 63.2%; and `Cc1c(CN2CCOCC2)c(O)n(CCO)c(=O)c1C#N`, with 47.4%.

Regarding `NC(=O)C1=NC2=NS(=O)(=O)c3ccccc3N2N1Cc1ccc(Br)cc1`, the Percent Effect came to 59.7%. Then `O=C(NCc1ccccn1)[C@@]12CCO[C@@H]1CCN(c1ncccn1)C2`, with 15.4%; and `CNC(=O)[C@H]1CO[C@H]2CCN(Cc3ccc4ccccc4n3)C[C@H]2C1`, with 10.5%; and `Cc1nccn1-c1ccc(NS(=O)(=O)c2cnn(C)c2)cn1`, with 31.3%. With `CCCn1nc2c(cc1=O)CN(Cc1cc(C)no1)CC2` the figure was 69.7%; with `COCC(=O)NC[C@@]1(COc2cnccn2)C[C@@H](O)[C@@H](O)C1`, 10.8%. Then `COC[C@@]12CCC[C@@H]1CN(C(=O)CN(C)C)C2`, with 5.77%. Turning to `O=C1CC[C@H]2CN(C3CCOCC3)CC[C@H]2N1CCC1=CCCCC1`, the Percent Effect turned out to be 15.6%. With `CN(C)C(=O)N1CC2(CCOCC2)c2cc(NS(=O)(=O)C3CC3)ccc21` the figure was 15.4%. As to `CCCC(=O)N(CCN1CCOCC1)c1nc2c(OC)ccc(C)c2s1`, the Percent Effect was determined as -3.48%. For `CC(C)c1nnc2n1CCN(C(=O)c1ccc(Cn3cccc3)cc1)C2`, the Percent Effect was 14.9%. With `COc1c(C(=O)N2CCC(CSc3ccccc3)C2)c(C)nn1C` (stereo unspecified), the Percent Effect is 19.2%. With `COCC1CCN(C(=O)c2cc(-c3ccco3)nc3c(Cl)cccc23)C1` (stereo unspecified) the figure was 11.7%. With `CCc1ccc(-c2cc(C(F)(F)F)nc(N3CCC(N)CC3)n2)cc1`, the Percent Effect was determined as 71%.

As to `O=C(c1nc2c(s1)CCCN2CC1CC1)N1CCOCC1`, the Percent Effect stood at 94%. Then `O=C(NC[C@]12COC[C@H]1CN(Cc1nccs1)C2)c1ccsc1`, with 0%; and `Cc1oncc1C(=O)N1CC[C@H]2C[C@H](c3ccncn3)O[C@@H]2C1`, with 7.27%.

With `COC[C@]12COC[C@H]1CN(Cc1cc(OC)cc(OC)c1)C2`, the Percent Effect is 4.51%. Then `O=C1O[C@@H]2CN(S(=O)(=O)N3CCCC3)C[C@@H]2N1CCc1cccc(Cl)c1`, with 7.29%; and `Cc1nnc(NC(=O)NCc2ccc(N3CCNC(=O)C3)cc2)s1`, with 39.8%. In the case of `CC(C)c1cc(NC(=O)CN2CCc3ccccc3C2)on1`, the Percent Effect came to -2.74%. With `Cn1ccc(CS(=O)(=O)Cc2cccc(F)c2)cc1=O`, the Percent Effect turned out to be 18.8%. With `Cc1ccc(CN2C[C@@H]3COC[C@@H](CC(=O)N4CCOCC4)[C@@H]3C2)s1` the figure was 20.5%; with `N#Cc1cccc(CNCCC(=O)N2CCc3sccc3C2)c1`, 5.38%. For the compound `CNC(=O)[C@@H]1[C@@H](c2ccccc2)CN2CCN(Cc3cccs3)C[C@H]12`, the Percent Effect is 6.12%. For `CC(C)(O)CCc1cccc(C(=O)NCc2cnn3cccnc23)c1`, the Percent Effect turned out to be 2.22%.

For `CCO[C@H]1CC[C@H]2[C@@H]1OCCN2C(=O)COc1ccccc1`, the Percent Effect was 19.1%. With `Cn1cc(-c2c(C#N)c(N)nc3c2CCc2[nH]ccc2-3)cc1C#N` the figure was 68.4%. Then `O=C(NCC1CC1)[C@H]1C[C@H]2OCC[C@H]2N(Cc2ccsc2)C1`, with 0%; and `Cc1nccc([C@@H]2C[C@@H]3CCN(S(C)(=O)=O)C[C@H]3O2)n1`, with 22.6%; and `CC(C)c1nc(CN2CCCCC2)cs1`, with 0%.

In the case of `OC[C@H]1CC[C@]2(CC1)CN(Cc1ccsc1)Cc1ccccc1O2`, the Percent Effect is 16.5%.

For the compound `COc1cc(N2C[C@@H]3COC[C@]3(COCc3ccccn3)C2)ncn1`, the Percent Effect turned out to be 13.8%. With `CN(CC1CCCCO1)c1nc(-c2cccnc2)nc2c1CCNC2` (stereo unspecified) the figure was 9.95%; with `CS(=O)(=O)N1CCC2(CC1)CN(CCn1cccn1)C(=O)CO2`, 65.8%; with `O=C(c1cscn1)N1CC[C@@H]2[C@@H]1CCN2CC1CCOC1` (stereo partly specified), 13.2%. Then `CS(=O)(=O)NC[C@]12COC[C@H]1CN(C(=O)C1CC=CC1)C2`, with -44.5%; and `Cc1cc(-c2nn(C)c(Cl)c2CN2CCOCC(O)C2)no1` (stereo unspecified), with 15.2%. In the case of `Cc1nc(CN2C(=O)CC[C@H]3[C@@H]2CCN3C(=O)c2ccsc2)cs1`, the Percent Effect turned out to be 16.5%. Turning to `Cn1nc2c(cc1=O)CN(CCc1nc3ccccc3c(=O)[nH]1)CC2`, the Percent Effect was found to be 53.9%. For the compound `Cc1nc([C@H]2C[C@H]3CN(C(=O)c4ccoc4C)CC[C@@H]3O2)no1`, the Percent Effect turned out to be 15.1%. For the compound `COC[C@@H]1CC[C@H]2[C@H](CCN2S(=O)(=O)c2ccc(C)cc2)O1`, the Percent Effect was found to be 2.65%. Take `Cn1cc(NC(=O)N2CCCC2c2ccccn2)ccc1=O` (stereo unspecified): the Percent Effect was 108%. For `O=C1[C@H]2CN(S(=O)(=O)c3cccs3)C[C@H]2CN1CC1CC1`, the Percent Effect was 21.4%. Then `COc1cccc(CN2C[C@@H]3CC[C@@](O)(c4ccccn4)[C@@H]3C2)c1OC`, with 0%. For `O=C(NC1CC1)[C@@H]1C[C@@H]2CCN(Cc3ccccc3)C[C@@H]2O1`, the Percent Effect is -7%.

Take `CCCn1nc2c(cc1=O)CN(Cc1ccccn1)CC2`: the Percent Effect turned out to be 75.8%. With `Cc1nc(CN2CCc3nn(C)c(=O)cc3C2)oc1C` the figure was 14.9%; with `Cc1cc(C)cc(N2CCN(Cc3cccc(CCN)c3)CC2=O)c1`, 8.2%; with `c1cc(-c2ccc3c(c2)C2(CC3)CCN(c3nncs3)CC2)ccn1`, 74.2%. With `CN(C(=O)c1ccccn1)c1nc2c(s1)CCc1c-2cnn1C` the figure was 103%.
